Source: PubChem BioAssay AID743126 (The Scripps Research Institute Molecular Screening Center, 2013)
Screen size: about 370,000 compounds; about 2,100 (0.57%) were called active.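 How the source made its calls: active means inhibition above mean plus 3 SD of compounds lying within the high and low control bounds (cut at about 19% in these data); inactive means the rest.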 The sample as a whole holds a higher share of actives than the screen did.

The compounds below were run against Group 3 secretory phospholipase A2 (Homo sapiens) (UniProt Q9NZ20) (assay: HGIII-sPLA2 enzyme inhibition – biochemical, QFRET, BODIPY PC-A2 liposome substrate, primary screen (AID 743126;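 further: 0% = median of test compound wells and 100% = no enzyme DMSO wells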)). Details: QFRET BODIPY PC-A2 liposome hydrolysis, fluorescence; at 12.2 µM; stronger effect = higher value.
Group 3 secretory phospholipase A2 (Homo sapiens), sequence (Q9NZ20 whole entry, looked up): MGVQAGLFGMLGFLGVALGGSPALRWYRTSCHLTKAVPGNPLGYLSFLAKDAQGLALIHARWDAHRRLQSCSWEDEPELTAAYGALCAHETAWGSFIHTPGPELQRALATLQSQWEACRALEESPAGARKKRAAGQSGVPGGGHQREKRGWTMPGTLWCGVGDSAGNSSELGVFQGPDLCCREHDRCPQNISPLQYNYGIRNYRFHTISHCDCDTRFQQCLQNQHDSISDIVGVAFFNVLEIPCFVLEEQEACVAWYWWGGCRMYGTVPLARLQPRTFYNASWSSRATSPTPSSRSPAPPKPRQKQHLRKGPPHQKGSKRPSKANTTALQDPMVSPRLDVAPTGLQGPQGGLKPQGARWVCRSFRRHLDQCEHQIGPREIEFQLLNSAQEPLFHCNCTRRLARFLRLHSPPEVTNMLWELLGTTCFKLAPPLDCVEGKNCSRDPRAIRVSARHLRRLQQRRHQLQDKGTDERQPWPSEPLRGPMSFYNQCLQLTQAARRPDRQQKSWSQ

SMILES | inhibition
CCOc1ccc(-c2n[nH]c(=S)n2/N=C/c2cc3c(cc2[N+](=O)[O-])OCO3)cc1 | 1.67% (inactive)
COc1ccccc1-c1cnn2c(N3CCOCC3)cc(C)nc12 | 17.5% (inactive)
CCOC(=O)C1(Cc2ccccc2)CCN(Cc2cn(C(C)=O)c3ccccc23)CC1 | -23.2% (inactive)
Cc1sc2nc(SCC(=O)c3ccc(O)c(O)c3)n(Cc3ccco3)c(=O)c2c1C | 23.9% (active)
O=S1(=O)c2c(cccc2N2CCSCC2)Oc2ccccc2CN1Cc1cn(Cc2ccc(F)cc2)nn1 | 2.55% (inactive)
CCc1cc(C(c2ccccc2OC)N2CCOCC2)c(NC(=O)c2ccccc2)s1 (stereo not drawn) | -10.3% (inactive)
O=C(Nc1cc(F)cc(F)c1)OC1CCC12CCC(c1ccccc1)CC2 (stereo not drawn) | -7.77% (inactive)
COc1ccc(C2CC(c3ccc(Cl)cc3Cl)Nc3nc(N)nn32)cc1OC (stereo not drawn) | 0.41% (inactive)
COC(=O)[C@]12C[C@H](CC(=O)N3CCN(C(=O)C4CC4)CC3)C(=O)N(CCC3=CCCCC3)C1=C[C@H](C(C)C)O[C@@H]2C1CC1 | 4.41% (inactive)
COc1ccc(-n2c(SCC(=O)Nc3ccc4c(c3)OCCO4)nnc2-c2ccc(Cl)cc2)cc1 | 0.31% (inactive)
CN1C[C@]2(C=C3CCCCC3n3c(=O)n(-c4ccccc4)c(=O)n32)N=C1NC(=O)c1ccccc1 (stereo partly drawn) | -6.07% (inactive)
CCOC(=O)C1(Cc2cccc(OC)c2)CCCN(S(=O)(=O)c2cccnc2)C1 (stereo not drawn) | 1.51% (inactive)
CNC(=S)N/N=C/c1ccc(OCc2ccccc2)c(Br)c1 | 0.16% (inactive)
NS(=O)(=O)c1ccc(CNC(=S)NC(=O)c2ccco2)cc1 | -1.55% (inactive)
Cc1nc2ccc(C(=O)N3CCN(C(=O)C(C)(C)C)CC3)cc2n1C1CCCC1 | 3.1% (inactive)
CCOC(=O)NC(=O)C(=CNc1cccc(OC)c1)C(=O)NC(=O)OCC | 5.9% (inactive)
COc1ccnc(C(=O)N2CCC(Oc3cccnc3)CC2)c1 | 3.64% (inactive)
Cc1nnc(SCCCn2c(N3CCCCC3)nc3c2c(=O)[nH]c(=O)n3C)s1 | -3.33% (inactive)
O=C(CCCCCN1C(=O)C2C3C=CC(C3)C2C1=O)Nc1ccccn1 (stereo not drawn) | -2.55% (inactive)
CC(=O)NC(c1cccs1)c1cc(Br)c2cccnc2c1O (stereo not drawn) | 22% (active)
CCCCn1c(N)c(N(CCOC)C(=O)COc2c(C)cccc2C)c(=O)[nH]c1=O | 21.9% (active)
CCC(C)[C@@H](C(=O)OC)N(CCc1cn(Cc2ccccc2)nn1)S(=O)(=O)c1ccccc1Br (stereo partly drawn) | -21.7% (inactive)

SMILES | inhibition
NC(c1csc(NC(=O)Nc2cccc(C(F)(F)F)c2)n1)C1CCCCC1 (stereo not drawn) | 6.78% (inactive)
Cc1cc(NS(=O)(=O)c2ccc(NC(=O)CSc3nnc(SCc4ccc(F)cc4)s3)cc2)nc(C)n1 | -29.3% (inactive)
CCC(=O)c1c(CC)c2n3c1=CC[C@H]3CC(Br)C=2 (stereo partly drawn) | 1.91% (inactive)
Cc1nnc(Sc2nc3c(c(=O)[nH]c(=O)n3C)n2Cc2ccccc2)s1 | 19.7% (active)
CC(C)(C)c1ccc(CSc2nnc(-c3cccs3)o2)cc1 | -0.56% (inactive)
COc1ccc(-n2c(SCC(=O)Nc3ccc(C)c(Cl)c3)nc3ccccc3c2=O)cc1 | 14.2% (inactive)
COC(=O)C[C@@H]1CC[C@@H]2[C@@H](COc3ccc(NC(=O)Nc4ccc(F)c(F)c4)cc3C(=O)N2C)O1 | -13.5% (inactive)
COC(=O)CC1CCc2cc(C)cc(C(CC(C)C)NC(=O)[C@H](CC(C)C)NC(=O)OCc3ccccc3)c2O1 (stereo partly drawn) | -3.39% (inactive)
O=C(NNC(=O)C1CCN(c2ncccn2)CC1)c1ccccc1 | -1.66% (inactive)
CCOCC(=O)NCc1ccc2c(c1)cc(C)n2C | 12.3% (inactive)
COc1ccccc1OCc1nnc(SCC(N)=O)n1-c1ccccc1 | 1.71% (inactive)
CN(C)CC(=O)N[C@@H]1C[C@@H]2O[C@H](CO)CC[C@@H]2O[C@@H]1CCc1ccc(C#Cc2ccccc2)cc1 | -19.5% (inactive)
CC(=O)/C(=N\Nc1ccc(Cl)cc1Cl)Sc1cccc2cccnc12 | 20.9% (active)
CCCCn1c(N)c(N(CCOC)C(=O)CSCC(=O)Nc2cccc(C)c2)c(=O)[nH]c1=O | 0.3% (inactive)
COC(=O)C1CN(Cc2ccc(F)cc2)CCS(=O)(=O)N1Cc1ccc(Cl)cc1 (stereo not drawn) | 0.13% (inactive)
O=C(NNC(=O)C1C2CCC(C2)C1C(=O)O)c1ccc(Cl)cc1 (stereo not drawn) | 4.75% (inactive)
NC(Cc1ccc(F)cc1)c1csc(Nc2nncc3ccccc23)n1 (stereo not drawn) | 9.76% (inactive)
CC(C)(c1ccccc1)c1ccc(OCCN)cc1 | 23.6% (active)
O=C(COc1ccc(S(=O)(=O)NCc2ccccc2)cc1)N1CCOCC1 | 20.9% (active)
O=C(CCl)NNc1cccc(Cl)n1 | 71% (active)
Cc1nc(NC(=O)c2ccc3c(c2)OCCO3)ccc1Br | 4.96% (inactive)
Cc1ccc(C(=O)CSc2nc3ccccc3c(=O)n2N)o1 | -0.69% (inactive)

SMILES | inhibition
Cc1ccc(-n2c(SCC(=O)Nc3cccc4ccccc34)nnc2-c2ccccn2)cc1 | -5.54% (inactive)
CCC[C@H]1C(=O)CC[C@@]23CCCN2C(=O)CCC[C@@H]13 | 9.16% (inactive)
O=C(Nc1cccc(F)c1)c1cc(-c2ccco2)nc2ccccc12 | 23.6% (active)
C=CCN(C)CC#Cc1ccccc1 | 6.96% (inactive)
O=C(NC1CCCC1)C1CSCCS(=O)(=O)N1Cc1ccccc1 (stereo not drawn) | 2.48% (inactive)
COc1ccc(-n2c(SCC(=O)Nc3ccccc3-c3ccccc3)nnc2-c2cccnc2)cc1 | -5.21% (inactive)
C#CCCCc1nc2ccccc2c(=O)n1N | 21.1% (active)
Cc1ccc(S(=O)(=O)N2CCOCC2)cc1C(=O)Nc1ccccc1N1CCCC1 | 1.07% (inactive)
C=CCN1C(=O)[C@@H](CC(=O)NCCCCc2ccccc2)[C@]2(C(=O)OCC)CCCCC/C=C/12 | -9.75% (inactive)
CCOc1ccc2[nH]c(=O)c(CN(CCCO)C(C)=O)cc2c1 | -0.39% (inactive)
CN(CC(=O)Nc1ccccc1[N+](=O)[O-])Cc1ccc(Br)cc1 | -9.41% (inactive)
CC(C)=CCCC1(C)C=Cc2c(ccc3c2[nH]c2cc(O)c(C)cc23)O1 (stereo not drawn) | 22.9% (active)
NC(=O)C1(C(N)=O)OC1c1ccc(Cl)cc1Cl (stereo not drawn) | -4.76% (inactive)
Cc1ccc(C2CC(c3cccc(C)c3)n3nc(N)nc3N2)cc1 (stereo not drawn) | 25.2% (active)
CC1CC(C)(C)NC(=S)N1CCC(=O)N1CCN(Cc2ccccc2)CC1 (stereo not drawn) | 8.05% (inactive)
CCc1cc(-c2n[nH]c(=S)n2CC(C)C)cs1 | 19.6% (active)
CCCC[C@H]1C2CC(OC(=O)NCc3ccccc3)C(C2)[C@H]2CCCCN21 (stereo partly drawn) | 9.24% (inactive)
COCC(=O)N[C@@H]1C[C@@H]2O[C@@H](CO)CC[C@@H]2O[C@@H]1CCc1ccc(-c2ccccc2)cc1 | -1.64% (inactive)
CC(C(=O)Nc1ccccc1-c1ccccc1)N1CCOCC1 (stereo not drawn) | 19.6% (active)
CC(c1ccc(N)cc1)c1cn(C)c2ccccc12 (stereo not drawn) | 13.1% (inactive)
CN(C)S(=O)(=O)c1cccc(C(=O)N/N=C\c2ccco2)c1 | 1.45% (inactive)
CCOc1ccc(N(CC(=O)Nc2c(C)n(C)n(-c3ccccc3)c2=O)S(=O)(=O)c2ccc(Cl)s2)cc1 | -3.41% (inactive)

SMILES | inhibition
CCOC(=O)N1CCN(C(=O)C[C@@H]2C(=O)N(CCc3ccc(Cl)cc3)C3=CCCC[C@]32C(=O)OCC)CC1 | -8.77% (inactive)
O=C(CSc1nc2ccccc2s1)NN=Cc1ccc(O)cc1O | -23% (inactive)
CC(=O)OC12CCCN(C1)/C(=C/c1ccncc1)C2 (stereo not drawn) | 8.67% (inactive)
COc1cc(C(=O)NNC(=O)c2ccc(S(=O)(=O)N3CCCCC3)cc2)cc(OC)c1OC | -8.86% (inactive)
COc1ccc(CSc2nnc(SCC(=O)Nc3ccccc3C(F)(F)F)s2)cc1 | -11.2% (inactive)
COc1cccc(CNCc2ccc3c(c2)OCO3)c1 | 3.34% (inactive)
Cc1ccc2c(c1)N(CC(=O)N1CCCc3ccccc31)C(=O)C(C)O2 (stereo not drawn) | 0.55% (inactive)
COc1cc2c(cc1OC)C(c1ccccc1Br)NC(=O)C2 (stereo not drawn) | 13.2% (inactive)
C=CS(=O)(=O)N(Cc1nnn(Cc2ccccc2)c1Br)[C@H](C(=O)OC)C(C)C | 4.97% (inactive)
O=C(NCCCc1ccccc1)[C@H](Cc1ccccc1)NC1(C(=O)NCCc2c[nH]c3ccccc23)CCC1 | -86.7% (inactive)
COC(=O)[C@]12C[C@H](CC(=O)N3CCOCC3)C(=O)N(Cc3ccc(Cl)cc3Cl)C1=C[C@H](C(C)C)O[C@@H]2C1CC1 | -5.59% (inactive)
c1csc(-c2nnc(SCc3nc4ccccc4[nH]3)o2)c1 | -4.46% (inactive)
Cc1ccc(CC2(C)C(=O)Nc3ccc(OC(F)(F)F)cc32)cc1 (stereo not drawn) | -5.51% (inactive)
COC(=O)[C@]12C[C@H](CC(=O)NCc3ccccc3)C(=O)N(CCC3=CCCCC3)C1=C[C@H](C(C)C)O[C@@H]2C1CC1 | -0.06% (inactive)
Cc1cccc(-n2cnc(C(=O)NNC(=S)Nc3ccccc3)c2)n1 | 38.5% (active)
O=C(NNc1nc(N2CCCC2)nc(N2CCCC2)n1)c1ccccc1 | -2.93% (inactive)
COc1ccc(Cl)cc1C(=O)NNC(=S)NC(=O)/C=C/c1ccco1 | 2.13% (inactive)
Cc1cc(C(=O)NN=C/C=C/c2ccco2)n[nH]1 | 13% (inactive)
Brc1ccccc1C1Nc2cccc3cccc(c23)N1 | 27.1% (active)
CC(=O)N1CCCN(C2=Nc3ccccc3Sc3ccccc32)CC1 | -5.38% (inactive)
COc1ccc(Cl)cc1C(=O)NNC(=S)NC1CCCC1 | 26.5% (active)
CSC1=NCCN1C(=O)Cc1cccc2ccccc12 | 7.18% (inactive)
